Experimental data: PubChem BioAssay (NCI)
The panel holds about 79,000 compounds, 15% with a hit somewhere; the sample as a whole holds those more often. Rule as the data show it: active = growth inhibition above about 70%; inactive = the rest.

Assays:
[1] = NCI Yeast Anticancer Drug Screen. Data for the rad50 strain (AID 155);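 also: 0% = growth of vehicle-only cultures of the same strain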; conditions: S. cerevisiae rad50 strain growth inhibition; at 50.0 µM; active compounds read high
Summary of the method: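 Genetically altered yeast (DNA repair pathway); compound treatment; growth inhibition vs vehicle ctrl.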

[2] = NCI Yeast Anticancer Drug Screen. Data for the mec2-1 strain (AID 157); conditions: S. cerevisiae mec2-1 strain, at 50.0 µM, active compounds read high
Summary of the method: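 Mutant yeast (mec2-1) grown with compound; growth inhibition relative to vehicle control reported.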

[3] = NCI Yeast Anticancer Drug Screen. Data for the sgs1 mgt1 strain (AID 161);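 also: 0% = growth of cultures given vehicle only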; conditions: S. cerevisiae sgs1 mgt1 strain, at 50.0 µM, active compounds read high
Summary of the method: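 Growth of a repair-deficient yeast mutant was monitored after compound treatment and expressed as inhibition relative to vehicle-treated cultures.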

[4] = NCI Yeast Anticancer Drug Screen. Data for the cln2 rad14 strain (AID 165);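 also: 0% = growth equal to vehicle treated cultures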; conditions: S. cerevisiae cln2 rad14 strain, at 50.0 µM, active compounds read high
Summary of the method: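 Readout is yeast growth inhibition versus vehicle-treated controls, using a strain with cln2 and rad14 alterations exposed to compound.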

[5] = NCI Yeast Anticancer Drug Screen. Data for the bub3 strain (AID 167); conditions: S. cerevisiae bub3 mutant strain, at 50.0 µM, active compounds read high
Summary of the method: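 Yeast carrying a defined mutation is treated with each compound, and growth is compared with that of vehicle-exposed cells to give inhibition.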

[6] = NCI Yeast Anticancer Drug Screen. Data for the mlh1 rad18 strain (AID 175); conditions: S. cerevisiae mlh1 rad18 strain growth inhibition; at 50.0 µM; active compounds read high
Summary of the method: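 Genetically defined yeast (DNA repair-deficient) exposed to compounds; growth inhibition determined relative to vehicle.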

Measured: growth inhibition

CC1OS(=O)(=O)CS(=O)(=O)OC1C (stereo not drawn)
inactive: [1] -50.1% | [2] -24.9% | [3] -12.8% | [4] -61.4% | [5] 4.8% | [6] -6.15%

O=C(NC1CC/C=C(/c2ccccc2)CC(Cl)C1)c1ccccc1 (stereo not drawn)
inactive: [1] 7.85% | [2] 4.9% | [3] -8.9% | [4] -3.5% | [5] 6.6% | [6] -0.25%

CCOC(=S)SC1OC(COC(C)=O)C(OC(C)=O)C(OC(C)=O)C1OC(C)=O (stereo not drawn)
inactive: [1] 57.5% | [2] 11.4% | [3] 55.2% | [4] 45.8% | [5] 17.2% | [6] 10.7%

CCCCCC(C)(O)CCCCC
inactive: [1] 0.15% | [2] 1.75% | [3] 1.7% | [4] 11.7% | [5] 18.3% | [6] 12%

O=C1OCC(O)C(O)C(O)C(O)C1O (stereo not drawn)
inactive: [1] 36.1% | [2] 27.3% | [3] 26.2% | [4] 21.1% | [5] 38.4% | [6] 39.7%

O=C(O)C(CCc1cccc(Cl)c1)C(=O)O
inactive: [1] 8.1% | [2] -13.8% | [3] -0.85% | [4] 2.15% | [5] 4.35% | [6] -11.6%

CCNC(=O)NCc1cccc2ccccc12
inactive: [1] -0.05% | [2] -8.15% | [3] -7.15% | [4] -74.2% | [5] 5.15% | [6] -1.6%

O=C(Oc1ccc(-c2ccc([N+](=O)[O-])cc2)cc1)c1ccccc1
inactive: [1] 29.8% | [2] 3.9% | [3] 17% | [4] 15.4% | [5] 19.9% | [6] 8.25%

COc1ccc2ccc3c4c(c(=O)[nH]c3c2n1)CCC4
inactive: [1] 44% | [2] 28.8% | [3] 33.7% | [4] 2.55% | [5] 9.95% | [6] 30.9%

Cc1cc(=O)c(C#N)c(C)o1
inactive: [1] 6.65% | [2] 10.2% | [3] 19.4% | [4] -2.7% | [5] -1.95% | [6] 10%

CCOc1c(N=Nc2cccc(Cl)c2)c(-c2ccccc2)nn1C(N)=S
inactive: [1] -3.4% | [2] -10.3% | [3] -24.2% | [4] 2.15% | [5] 35.5% | [6] 20.8%

C/C(=N/O)c1ccc(C(F)(F)F)cc1
inactive: [1] -5.25% | [2] -15.6% | [3] -18.8% | [4] -17.9% | [5] -48.5% | [6] -2.15%

CC(=O)NC1(C)C(=O)N=C(N)N=C1N (stereo not drawn)
inactive: [1] 11.2% | [2] 4.3% | [3] 11.1% | [4] -29.8% | [5] -4.9% | [6] 8.8%

O=C1NN=C(C2CCCCC2)C12CCCCC2
inactive: [1] 8.05% | [2] -2.85% | [3] 1.3% | [4] 2.85% | [5] 5.45% | [6] -8.4%

COc1cc2ccccc2oc1=O
inactive: [1] 21.3% | [2] 8.85% | [3] 3.8% | [4] 15.2% | [5] 5.2% | [6] 21.6%

c1cc[n+](Cc2ccc3ccccc3n2)cc1
inactive: [1] -0.95% | [2] -5.5% | [3] -5.85% | [4] -27.4% | [5] -2.2% | [6] 28.9%

C/C(=N/NC(N)=S)c1cn[nH]c1C
inactive: [1] -64.3% | [2] -19.9% | [3] -16.1% | [4] -55.4% | [5] 4.5% | [6] -1.6%

CCOc1cc(F)cc([N+](=O)[O-])c1
inactive: [1] -11.6% | [2] 5.3% | [3] -20.9% | [4] -14.9% | [5] 19.1% | [6] 5.7%

CC(=O)N(c1ccc(NC(=O)c2ccc(N3C(=O)c4ccccc4C3=O)cc2[N+](=O)[O-])cc1)c1cc[n+](C)cc1
inactive: [1] -13.8% | [2] 2.3% | [3] -1% | [4] 9.35% | [5] -5.1% | [6] 3.75%

CCN(CC)CCN(CC)CCN(CC)CC
inactive: [1] 6.7% | [2] 5.65% | [3] -1.75% | [4] 3.85% | [5] 4.1% | [6] -0.7%

Cc1ccc(S(=O)(=O)/C(C#N)=C\N2CCNC2=S)cc1
inactive: [1] -11.7% | [2] -24.3% | [3] -6.4% | [4] 13.5% | [5] 4.4% | [6] -2.25%

O=C(Nc1ccc(Cl)c(Cl)c1)OC1C=CS(=O)(=O)C1 (stereo not drawn)
inactive: [1] -7.9% | [2] -5.95% | [3] -12.3% | [4] 7.7% | [5] 3.5% | [6] -0.15%

CC(C(=O)O)/C(=C\c1ccc2c(c1)OCO2)C(=O)O (stereo not drawn)
inactive: [1] 8.15% | [2] 11.3% | [3] -12.9% | [4] -7.7% | [5] 12.9% | [6] 16.8%

NC(=O)N1N=C2c3ccccc3SC[C@H]2[C@@H]1c1ccccc1
inactive: [1] 29.5% | [2] -23.2% | [3] -26.8% | [4] 2.55% | [5] -20.9% | [6] 21.6%

CC(C)CC(N)C(=O)OCN1C(=O)C2C3C=CC(C2C1=O)C1C2C(=O)N(COC(=O)C(N)CC(C)C)C(=O)C2C31 (stereo not drawn)
inactive: [1] 16.1% | [2] 15.6% | [3] 5.05% | [4] 36.5% | [5] -0.05% | [6] 9.7%

COc1ccc(C2c3cc4c(cc3OC(N3CCOCC3)C2C)OCO4)c(OC)c1OC (stereo not drawn)
inactive: [1] 2.45% | [2] 5.4% | [3] 14% | [4] -1.1% | [5] 11.8% | [6] 21.7%

Cc1ccc(C(=O)Nc2ccc3c(c2)Cc2ccccc2-3)cc1
inactive: [1] -19.3% | [2] -23.6% | [3] -7.45% | [4] -5% | [5] -20.6% | [6] -10.8%

CCC(c1ccco1)C(C#N)C(=O)OC(C)(C)C (stereo not drawn)
inactive: [1] -11.8% | [2] -21.9% | [3] -1.05% | [4] -5.8% | [5] -16.3% | [6] -27.7%

CC(C)C(=O)Nc1nc2c(ncn2C2OC(CO)C(O)C2O)c(=O)[nH]1 (stereo not drawn)
inactive: [1] 5.9% | [2] -23.6% | [3] -22.3% | [4] 8.15% | [5] -5.75% | [6] -4.15%

CC(C)C(NC(=O)CI)C(=O)Nc1ccc(C(=O)O)c(O)c1 (stereo not drawn)
inactive: [1] 24.2% | [2] 20.5% | [3] 5.7% | [4] -11.6% | [5] 7.1% | [6] 24.1%

O=C(OCCCCCCCCOC(=O)c1cccc([N+](=O)[O-])c1)c1cccc([N+](=O)[O-])c1
inactive: [1] 20.9% | [2] 11.8% | [3] 11.8% | [4] 8.15% | [5] -5.55% | [6] 4.85%

NNC(=O)C(=O)Nc1nccs1
inactive: [1] 0.65% | [2] 0.85% | [3] 2.05% | [4] 6.95% | [5] -5.3% | [6] -4.6%

COC(=O)N1CCc2c([nH]oc2=O)C1
inactive: [1] -6.75% | [2] -5.4% | [3] -4.5% | [4] -13.4% | [5] -0.8% | [6] -3.75%

CCCCCCCOC(C)=O
inactive: [1] 14.8% | [2] -11.8% | [3] 11.3% | [4] -16.2% | [5] -3% | [6] 21.6%

CC(=O)OC1CC(OC(C)=O)C(OC(C)=O)C(C)O1 (stereo not drawn)
inactive: [1] 1.15% | [2] 17.9% | [3] 4.7% | [4] -15.7% | [5] -1.85% | [6] 5.45%

N#Cc1c(-c2ccc(Cl)cc2)cn2c1[nH]c(=O)c1cc(Br)ccc12
inactive: [1] 6.45% | [2] 0.95% | [3] -18.4% | [4] -12.6% | [5] -3.4% | [6] 14.4%

CCOc1c(N2CCOCC2)c(=O)c1=O
inactive: [1] 11.6% | [2] -19.4% | [3] 5.7% | [4] 6.65% | [5] 30.9% | [6] 5.95%

CCN(CC)CCN(CCN(CC)CC)c1ccc2ccccc2c1
inactive: [1] 18.9% | [2] -12.8% | [3] 7.3% | [4] 5.05% | [5] 16.2% | [6] 32.5%
